Only some compounds are listed: those with a hit (about 4.7% of all), similar ones and a draw of the others.
TRHR ag – activates the human TRH receptor. activation, % at 2 µM. TRHR cells, calcium flux fluo-8, FDSS agonist mode. hit rate 0.18% among 360,000; further: 0% is about no effect
Target sequence (P34981 whole entry, looked up): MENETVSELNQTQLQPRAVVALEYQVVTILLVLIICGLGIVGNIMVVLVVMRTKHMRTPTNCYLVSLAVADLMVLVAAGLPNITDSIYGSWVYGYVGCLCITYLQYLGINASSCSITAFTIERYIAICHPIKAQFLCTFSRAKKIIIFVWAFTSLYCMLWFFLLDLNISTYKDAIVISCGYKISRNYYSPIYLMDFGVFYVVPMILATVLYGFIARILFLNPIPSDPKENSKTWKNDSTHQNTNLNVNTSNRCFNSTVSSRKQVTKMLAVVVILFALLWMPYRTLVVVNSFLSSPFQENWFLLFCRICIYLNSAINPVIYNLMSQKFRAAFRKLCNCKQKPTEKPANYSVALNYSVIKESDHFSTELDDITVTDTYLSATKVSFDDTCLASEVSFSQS
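TRHR-expressing cells loaded with fluo-8 calcium dye; 23 nL library compound pin-transferred, kinetic FDSS fluorescence (Ex 480/Em 530) recorded about 180 s for agonist-induced calcium release, before a 10 nM TRH EC20 addition for potentiator mode.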
D1 potentiator – human D1 dopamine receptor positive modulation. P21728. HEK293 TREx D1 cells, calcium flux, dopamine EC20 potentiation. potentiation, % at 10 µM. hit rate 0.036% among 360,000; in the data active means potentiation above about 30%; further: 0% is about no effect
TRHR enhancer – TRH receptor (human) allosteric enhancement; enhancement, % at 2 µM; P34981; hit rate 0.66% among 360,000; TRHR cells, fluo-8 calcium fluorescence, EC20 TRH enhancement; in the data active means enhancement above about 30%; further: 0% is about no effect
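TRHR-expressing cells loaded with fluo-8 calcium dye were read kinetically (ex 480/em 530) during compound addition, then stimulated with an EC20 of TRH (10 nM final). Enhancement of the Gq-mediated intracellular calcium response was scored.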
D1 antag – blocks dopamine activation of the human D1 receptor | AID 504652 | activity change, negative = inhibition, % at 10 µM | HEK293 TREx D1 cells, calcium flux, dopamine EC80; stronger effect = lower value | hit rate 3.2% among 360,000 | P21728; in the data active means activity change below about -30%; further: on the % scale 0 is the no-effect control and ±100 the full control effect
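Using tetracycline-induced force-coupled D1 Hek293 cells and a calcium dye, signals were followed for 180 s after compound, then for 180 s after EC80 dopamine, to detect inhibitors.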
D1 ag – human D1 receptor agonism. P21728. HEK293 T-REx D1 cells, calcium flux, agonist mode. activation, % at 2 µM. hit rate 1% among 360,000. AID 504660; further: 0% is about no effect
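Inducible HEK293 T-REx D1 cells, force-coupled to calcium signalling, were plated at 4000 cells/well with tetracycline and held overnight at 30 C. After no-wash calcium dye loading, compound-evoked calcium rise over 180 s flagged agonists.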
Numbers without * were called inactive; . = no result given; ! = not confirmed by another sample. Unless noted, no stated cut-off is given here; in the data, active means activation above about 30%; inactive means the rest.

SMILES	TRHR ag	D1 potentiator	TRHR enhancer	D1 antag	D1 ag
NC(=O)CC(NC(=O)c1ccccc1)c1ccc(NCCOc2ccccc2)c([N+](=O)[O-])c1 (stereo not given)	0	-10	11	-35*	3
CCOc1ccc(S(=O)(=O)N2CCN(Cc3ccccc3)CC2)cc1	-1	1	7	-39*	5
O=C(Nc1nc2c(s1)CCCC2)c1cc(-c2ccccc2)nc2ccccc12	1	5	-5	9	32*
CC(=O)Nc1ccc(C(=O)/C=C/c2ccco2)cc1	0	-5	-3	-77*	3
CC/C(=N\Nc1ccccc1[N+](=O)[O-])c1ccc(O)cc1	-1	-7	2	-6	2
CC(C)Oc1ccc(CNC(=O)c2ccc(Cn3c(=O)c4cccn4c4cccnc43)cc2)cc1	0	-6	-6	-7	7
O=C1CN(C(=O)COc2ccccc2)C(c2ccc(F)cc2)c2cc(Br)ccc2N1 (stereo not given)	1	3	8	8	1
Nc1c(Cl)cc(C2=NCCn3nc4cc(C(F)(F)F)ccc4c32)cc1Cl	0	-5	1	4	6
O=S(=O)(c1ccc(Cl)cc1)c1nc(-c2cccc(Br)c2)oc1NCc1ccccc1	1	0	31*	-12	4
O=C(COc1ccccc1)Nc1nn[nH]n1	0	1	5	9	0
COCCNC(=O)C1CCN(Cc2cccc(OCc3ccccc3)c2)CC1	0	-18	-17	-2	2
O=C(COC(=O)CC1CCCC1)Nc1cccc(F)c1	0	2	-1	-31*	1
CCOc1ccc(C2=Nn3c(nnc3-c3ccccn3)SC2)cc1	-1	-2	7	8	1
CC(=O)Nc1sc2c(c1C(c1cccc(Cl)c1)N1CCN(CCO)CC1)CCCC2 (stereo not given)	3	-5	12	-30*	15
COc1ccc(C(=O)NC(=S)N(C)C2CCCCC2)cc1Br	0	18	2	-17	1
COc1ccc(N2Cc3cccc(C(=O)Nc4ccc(Cl)cc4)c3C2=O)cc1	1	-3	1	-1	0
COc1ccc(NC(=O)CSc2oc(-c3ccco3)nc2S(=O)(=O)c2ccc(Br)cc2)c(OC)c1	0	0	18	6	2
O=C(O)CCC(NC(=O)c1ccc(Cl)cc1)C(=O)O (stereo not given)	0	-4	0	-32*	1
CCOc1ccccc1N1CC(C(=O)N2CCOCC2)CC1=O (stereo not given)	2	.	-6	-4	8
CCOc1ccc(CN2CCN(c3cc(C)nc4c5c(C)cc(C)nc5nn34)CC2)cc1	-1	-4	4	7	1
O=[N+]([O-])c1ccc(S(=O)(=O)Nc2nnc(C(F)(F)F)s2)cc1	0	-7	10	-52*	2
O=C(CS(=O)(=O)c1cn(CC(=O)N2CCCC2)c2ccccc12)Nc1ccccc1F	1	-2	-6	0	0
COc1ccc(-c2cc3ccc(OC(C)C(=O)O)cc3oc2=O)cc1 (stereo not given)	1	-6	5	-30*	4
COc1ccccc1CNC(=O)c1cc(C)nn1-c1ccccc1	0	0	-5	-1	1
Cc1ccc(S(=O)(=O)Nc2ncnc3ccccc23)cc1	1	0	31*	7	1
SMILES	TRHR ag	D1 potentiator	TRHR enhancer	D1 antag	D1 ag
N/C(=N\OC(=O)c1cc(Cl)ccc1Cl)c1cccnc1	0	-13	3	-57*	1
COc1cc(C(=O)NCCCN2CCCC2=O)ccc1OCc1ccc(Cl)cc1Cl	0	-10	-2	-16	38*
O=C(COc1ccc(S(=O)(=O)NC2CCCCC2)cc1)NC1CCCCC1	-1	1	2	-8	6
CCCCCCCCCCOC(=O)Cn1c(COc2ccc(Cl)cc2)[n+](C)c2ccccc21	0	-12	-3	-42*	137*
O=C(NCCCN1CCOCC1)c1cccs1	0	6	4	-35*	8
CC1CN(C(=O)Nc2ccc(C(=O)NCc3cccc(F)c3)cc2)c2ccccc2S1 (stereo not given)	0	4	4	-43*	0
CCN(CC(=O)Nc1ccccc1C(F)(F)F)C(=O)CCS(=O)(=O)c1ccc(Cl)cc1	-1	-1	9	-30*	9
CCOC(=O)c1cc2c(=O)n3ccccc3nc2n(CC(C)C)c1=NC(=O)C(C)(C)Oc1ccc(Cl)cc1	0	0	-7	6	-1
CCC1CCCCN1C(=S)Nc1ccc(OC(F)F)cc1 (stereo not given)	1	0	0	-43*	19
CC(C)CNC(=O)c1cccc(NC(=O)CSc2ccc(Cl)cc2)c1	0	-4	-4	-12	7
CC1Cc2cc(S(=O)(=O)CCC(=O)N3CCN(c4ccccc4)CC3)ccc2N1C(=O)C1CC1 (stereo not given)	0	-11	-2	-31*	7
Cc1ccc(-c2noc(CCC(=O)NCCCN3CCN(c4ccc(F)cc4)CC3)n2)cc1	0	-14	-6	-83*	25
CCC(C)NC(=O)c1cc(CC(C)C)on1 (stereo not given)	0	1	4	-30*	2
CCn1cc(C(=O)NCc2ccccc2Cl)c(=O)c2cc(S(=O)(=O)N3CCCCC3)ccc21	-1	2	3	-5	1
O=C(Cc1ccccc1)Nc1ccc(NC(=O)c2ccc(Br)cc2)cc1	0	6	2	-10	3
Cc1ccc(CCNC(=O)Cn2ncc3c([nH]c4ccc(C)cc43)c2=O)cc1	-2	2	18	10	2
O=c1cc(CN2CCN(C/C=C/c3ccccc3)CC2)c2cc(O)ccc2o1	1	3	3	-33*	11
COc1ccc(CNC(=S)Nc2cc(C)ccc2C)cc1	-1	-2	16	-11	1
Cc1cc(S(=O)(=O)Nc2cc3c(cc2NCc2ccccc2)n(C)c(=O)n3C)ccc1F	-1	-1	3	6	0
CCOc1ccc(C(C)=O)cc1CSC(=N)N	0	-6	7	-27	4
O=C(Cn1ccc2cc(S(=O)(=O)N3CCCCCC3)ccc21)NCc1ccccc1Cl	2	3	0	4	4
CN1C[C@H](C(=O)N[C@]2(C)O[C@@]3(O)[C@@H]4CCCN4C(=O)[C@H](Cc4ccccc4)N3C2=O)CC2c3cccc4[nH]cc(c34)C[C@H]21 (stereo not given in full)	-1	-7	5	-62*	1
C=CCN(c1ccccc1)S(=O)(=O)c1cccc(C(=O)NC2CCN(Cc3ccccc3)CC2)c1	0	1	12	-37*	3
COC(=O)C1=C(c2ccccc2)c2ccccc2S(=O)(=O)N1CC(=O)Nc1ccc(F)c(F)c1	1	-1	-2	-5	6
COc1ccc2c3n(nc2c1)CCN=C3c1cc(Cl)c(N)c(Cl)c1	0	-8	1	-36*	2
